Experimental data from PubChem BioAssay (NCATS).
Results filed as inconclusive are left out. Where a call stands in place of a potency, no number is given. Activity calls are given as the source filed them. Calls come from the whole dose curve; as a rule, active = well fitted inhibition curve with a large enough effect; inconclusive = small, poorly fitted or top-dose-only effect; inactive = flat fitted curve, though single readings scatter.

Test: P-glycoprotein substrates identified in KB-8-5-11 adenocarcinoma cell line, qHTS therapeutic library screen (AID 1346987); note: nearly all actives have a fitted effect of over 65% in size
Conditions: KB-8-5-11 (P-gp overexpressing) viability, CellTiter-Glo, 72 h; series mostly up to 44.5 µM
Procedure, shortened: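 Compounds are pinned in dose-response onto KB-8-5-11 cells (500 cells/well, colchicine-free medium) and left 72 h at 37 degree C. CellTiter-Glo luminescence then yields AC50 values.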
Potency is the fitted concentration of half-maximal effect.

**Q.** With `COc1ccc2nccc(C(=O)CC[C@@H]3CCN(CC#Cc4cc(F)cc(F)c4F)C[C@@H]3C(=O)O)c2c1` as the compound, how does the Potency read?
**A.** Its Potency is “inactive”.

**Q.** With `C[C@@H](Nc1ncnc2[nH]c(-c3ccc(O)cc3)cc12)c1ccccc1` as the compound, how does the Potency read?
**A.** Its Potency is 8.2 µM (active).

**Q.** With `N#Cc1ccc(-c2ccc(S(=O)(=O)Nc3cccc(N)n3)cc2)cc1` as the compound, how does the Potency read?
**A.** Its Potency is “inactive”.

**Q.** For `CCOc1ccc(-n2c([C@@H](C)N(Cc3cccnc3)C(=O)Cc3ccc(OC(F)(F)F)cc3)nc3ncccc3c2=O)cc1`, which Potency is on record?
**A.** The Potency was “inactive”.

**Q.** Which Potency does the source give for `S=C(c1ccc(-c2ccc(Cl)c(Cl)c2)o1)N1CCCCC1` here?
**A.** Its Potency is “inactive”.

**Q.** For `C=CC(C)(C)c1[nH]c2ccccc2c1C[C@@H]1NC(=O)[C@H](C)NC1=O`, which Potency is on record?
**A.** The Potency was “inactive”.

**Q.** Which Potency does the source give for `COC(=O)c1ccc2c(c1)[nH]c1ncnc(NCCCN3CCCCC3)c12` here?
**A.** Its Potency is “inactive”.

**Q.** For `CC(=O)OC1C(OC(=O)c2ccccc2)C2C(C)(C)CCC(OC(C)=O)C2(C)C23CCC(C)(C2)C(=O)CC13` (stereo not drawn), which Potency is on record?
**A.** Its Potency is “inactive”.

**Q.** For `CCCNCCc1ccc(NS(=O)(=O)c2ccc(OC(F)(F)F)cc2)cc1`, which Potency is on record?
**A.** Its Potency is “inactive”.

**Q.** For `C[C@@H]1C[C@H]2O[C@@]3(O[C@@H]2C(C)(C)O)C(O)[C@@]2(C)C4CCC5C(C)(C)[C@@H](O[C@H]6OC[C@H](O)[C@@H](O)[C@@H]6O)CC[C@@]56C[C@@]46CC[C@]2(C)C13` (stereo partly drawn), which Potency is on record?
**A.** The Potency was “inactive”.

**Q.** For `O=S(=O)(N[C@H]1CCCC[C@@H]1N1CCOCC1)c1ccc(Cl)cc1`, which Potency is on record?
**A.** The Potency was “inactive”.

**Q.** For `C=C1CCC[C@]2(C)CC/C(=C(/CO)C(=O)OC)C[C@@H]12`, which Potency is on record?
**A.** The Potency was “inactive”.

**Q.** With `C[C@@H]1C[C@H]2C3C[C@H](F)C4=CC(=O)C=CC4(C)[C@@]3(F)[C@@H](O)CC2(C)[C@@]1(O)C(=O)COC(=O)C(C)(C)C` (stereo partly drawn) as the compound, how does the Potency read?
**A.** Its Potency is “inactive”.

**Q.** For `CCc1cc(C(N)=O)ccc1-n1nc(C(C)C)c2c(-n3cnc(-c4cnn(C)c4)c3)ccnc21`, which Potency is on record?
**A.** The Potency was 3.66 µM (active).

**Q.** For `CC[C@@H](Nc1c(Nc2cccc(C(=O)N(C)C)c2O)c(=O)c1=O)c1cc(C(C)C)co1`, which Potency is on record?
**A.** Its Potency is “inactive”.

**Q.** For `C=C1/C(=C/C=C2\CCC[C@]3(C)[C@@H]([C@H](C)/C=C/[C@H](O)C4CC4)CC[C@@H]23)C[C@@H](O)C[C@@H]1O`, which Potency is on record?
**A.** The Potency was “inactive”.

**Q.** Which Potency does the source give for `CC(C)(O)C1CC(=O)C2(C)C(CCC3(C)C(c4ccoc4)OC(=O)C4OC432)C12CCC(=O)OC2` (stereo not drawn) here?
**A.** Its Potency is “inactive”.

**Q.** Which Potency does the source give for `COc1cc2c(cc1OC)CN(C(=O)/C=C/c1c(-c3ccccc3)n(C)c3ncccc13)CC2` here?
**A.** Its Potency is 20.6 µM (active).

**Q.** With `CN(C)c1cccc(Oc2cnc(Nc3cccc(O)c3)nc2)c1` as the compound, how does the Potency read?
**A.** Its Potency is “inactive”.

**Q.** Which Potency does the source give for `CC(=O)O[C@H]1[C@@]2(O)C[C@H](C)[C@H](OC(=O)c3ccccc3)[C@@H]2[C@@H](OC(=O)CO)[C@]2(OC(C)=O)C[C@H]3C(=O)C(C)(C)C[C@@H]3[C@@]1(C)[C@H]2OC(C)=O` here?
**A.** The Potency was “inactive”.

**Q.** Which Potency does the source give for `CC(/C=C/C(=O)NO)=C\[C@@H](C)C(=O)c1ccc(N(C)C)cc1` here?
**A.** The Potency was 0.58 µM (active).

**Q.** For `Cc1ccc(C)c(NS(=O)(=O)c2cc(C(=O)Nc3ccccc3-c3ccccc3)ccc2C)c1`, which Potency is on record?
**A.** The Potency was 16.4 µM (active).

**Q.** With `COc1cc(-c2cn(C3CCc4c(F)cccc4N(CC(F)(F)F)C3=O)nn2)ccc1-n1cnc(C)c1` (stereo not drawn) as the compound, how does the Potency read?
**A.** The Potency was “inactive”.

**Q.** Which Potency does the source give for `N[C@@H]1c2cccnc2[C@H](OC(=O)N2CCC(n3c(=O)[nH]c4ncccc43)CC2)CC[C@H]1c1cccc(F)c1F` here?
**A.** The Potency was “inactive”.

**Q.** With `COc1cc(F)c(C(C)C)cc1-c1ccc(C(F)(F)F)cc1CN1C(=O)OC(c2cc(C(F)(F)F)cc(C(F)(F)F)c2)C1C` (stereo not drawn) as the compound, how does the Potency read?
**A.** The Potency was “inactive”.

**Q.** Which Potency does the source give for `CC(=O)C=C=C1C(C)(C)CC(O)CC1(C)O[C@@H]1O[C@H](CO[C@H]2OC[C@](O)(CO)[C@H]2O)[C@@H](O)[C@H](O)[C@H]1O` (stereo partly drawn) here?
**A.** The Potency was “inactive”.

**Q.** For `O=C(Nc1ccc(C(O)(C(F)(F)F)C(F)(F)F)cc1)c1ccc(C(F)(F)F)cc1`, which Potency is on record?
**A.** The Potency was 18.4 µM (active).

**Q.** For `CCC(C)C(=O)OC1C(C)C2(O)C(C=C(CO)CC3(O)C(=O)C(C)=CC32)C2C(C)(C)C12OC(=O)C(C)C` (stereo not drawn), which Potency is on record?
**A.** The Potency was “inactive”.

**Q.** With `N#Cc1ccc(COC[C@H]2O[C@@H](n3c(NCc4ccc(Cl)c(Cl)c4)nc4c(N)ncnc43)[C@H](O)[C@@H]2O)cc1` as the compound, how does the Potency read?
**A.** The Potency was “inactive”.

**Q.** With `Fc1ccc(-c2nc(-c3c(F)cccc3F)[nH]c2-c2ccncc2)cc1` as the compound, how does the Potency read?
**A.** The Potency was “inactive”.

**Q.** For `COc1ccc(Cl)c(Nc2ncnc3cc(OCC4CCN(C)CC4)c(OC)cc23)c1`, which Potency is on record?
**A.** Its Potency is “inactive”.

**Q.** For `COCCNCc1ccc(-c2cc3nccc(Oc4ccc(NC(=O)C5(C(=O)Nc6ccc(F)cc6)CC5)cc4F)c3s2)nc1`, which Potency is on record?
**A.** Its Potency is 4.61 µM (active).

**Q.** For `O=c1cc(N2CCN(c3cccc(C(F)(F)F)c3)CC2)[nH]c(=O)n1C1CCCCC1`, which Potency is on record?
**A.** The Potency was “inactive”.
